Source: PubChem (several laboratories)
Only some compounds are listed: those with a hit (about 3.6% of all), similar ones and a draw of the others.
GDH-TPI counter-1: GDH-TPI coupling enzyme inhibitors, primary screen, artefact control for M. tuberculosis FBA inhibitor project, biochemical, absorbance, full deck. inhibition, % at 4.8 µM. AID 588335, 2011. 360,000 tested, 1.2% active. GDH-TPI coupled enzyme counterscreen, NADH absorbance; in the data active = inhibition above about 30%;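 note: 0% = DMSO wells and 100% = wells lacking the enzyme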
DUSP3 inh: VHR1 phosphatase inhibitors, primary screen, biochemical, absorbance, uHTS. Dual specificity protein phosphatase 3 (Homo sapiens), P51452. recombinant VHR phosphatase, pNPP absorbance. inhibition, % at 13.3 µM. 290,000 tested, 0.52% active; in the data active = inhibition above about 50%
Target sequence (P51452 whole entry, looked up): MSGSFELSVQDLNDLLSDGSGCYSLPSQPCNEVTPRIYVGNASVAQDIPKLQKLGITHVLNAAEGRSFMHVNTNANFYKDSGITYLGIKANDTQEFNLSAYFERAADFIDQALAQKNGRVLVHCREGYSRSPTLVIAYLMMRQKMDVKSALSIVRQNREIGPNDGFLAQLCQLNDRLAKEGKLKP
Mtb hypoxia inh: PubChem AID 1159583; fluorescence inhibition, % (concentration not given with the values); M. tuberculosis hypoxia-regulated fluorescent reporter, fluorescence; 300,000 tested, 0.1% active; in the data active = fluorescence inhibition mostly above about 23%, no sharp cut-off; inactive = mostly below about 17%
Mtb betalactam: beta-lactam sensitization of Mtb H37Rv, H37Rv; M. tuberculosis H37Rv growth with meropenem, percent inhibition; inhibition, % at 25 µM; 330,000 tested, 0.27% active; AID 434955, 2010; call rule not given here;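 note: growth measured after seven days incubation then overnight dye step; 0% = bacteria only wells and 100% = bacteria with antibiotic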
Mtb FBA inh: Mtb FBA enzyme inhibitors, primary screen, biochemical, fluorescence, strain H37Rv; Fructose-bisphosphate aldolase (Mycobacterium tuberculosis (strain ATCC 25618 / H37Rv)), …; AID 588726, 2011; inhibition, % at 1 µM; 360,000 tested, 2.3% active; purified M. tuberculosis FBA, fluorescence read-out;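 note: 0% = vehicle and 100% = reference inhibitor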
Target sequence (P9WQA3 whole entry, looked up): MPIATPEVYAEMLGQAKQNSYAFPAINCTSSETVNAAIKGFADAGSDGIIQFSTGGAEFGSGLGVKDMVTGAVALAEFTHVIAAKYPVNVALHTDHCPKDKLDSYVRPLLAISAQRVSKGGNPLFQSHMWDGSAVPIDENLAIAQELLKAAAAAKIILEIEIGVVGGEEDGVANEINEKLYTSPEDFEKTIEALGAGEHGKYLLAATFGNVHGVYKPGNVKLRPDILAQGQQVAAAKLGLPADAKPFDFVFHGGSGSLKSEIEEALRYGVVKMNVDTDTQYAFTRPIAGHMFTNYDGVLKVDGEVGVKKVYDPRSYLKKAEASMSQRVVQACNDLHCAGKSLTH
Mtb FBA inh conf: M. tuberculosis aldolase blockers, biochemical, fluorescence, strain H37Rv, confirmation; inhibition, % at 1 µM; shares compounds with Mtb FBA inh; purified M. tuberculosis FBA, fluorescence read-out; 5,600 tested, 78% active;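 note: 0% = vehicle wells and 100% = reference inhibitor wells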
GDH-TPI counter-2: GDH-TPI coupling enzyme inhibitors, artefact control for M. tuberculosis FBA inhibitor project, biochemical, fluorescence, high throughput | shares compounds with Mtb FBA inh | GDH-TPI coupled enzyme counterscreen | inhibition, % at 1 µM | 5,600 tested, 81% active; in the data active = inhibition above about 10%
GDH-TPI dose: GDH-TPI coupling enzyme inhibitors, dose response, artefact control for M. tuberculosis FBA inhibitor project, biochemical, fluorescence, IC50 | IC50, µM | GDH-TPI coupled enzyme assay, artifact counterscreen | shares compounds with Mtb FBA inh | 170 tested, 79% active; call rule not given here
An asterisk follows results filed as active; x = no result given; + = active, no number. Cut-off read from the data, not from the text of the source, unless noted: active = inhibition above about 27%; inactive = the rest.

SMILES	GDH-TPI counter-1	DUSP3 inh	Mtb hypoxia inh	Mtb betalactam	Mtb FBA inh	Mtb FBA inh conf	GDH-TPI counter-2	others
C=CCOC(=O)COc1ccc2c(C)c(C)c(=O)oc2c1	22.5	-10.9	-1.5	97.1	68.0*	24.8	27.9*
O=C(COc1ccccc1O)NCCN1CCOCC1	3.7	2.1	-0.6	-8.6	1.5	x	x
Cc1nn(CC(=O)Nc2ccc3c(c2)nc2n3CCN(C3CCCCC3)C2)c(=O)c2ccccc12	-1.2	43.6	-5.0	-0.1	50.9*	129.6*	101.4*
Cc1ccc(O)c(Nc2c3ccccc3nc3ccccc23)c1	3.8	52.0*	18.2	2.3	99.2*	+	+
CC(C)NCC(O)Cn1c2c(c3ccccc31)CCc1c-2cnn1-c1ccccc1 (stereo unspecified)	6.8	5.0	x	100.2	32.8*	8.1	0.0
O=C(NC(Cc1ccc(Br)cc1)C(=O)O)OCC1c2ccccc2-c2ccccc21 (stereo unspecified)	x	x	1.0	x	x	x	x
CC(=O)c1cccc(NC(=O)NCc2ccc3c(c2)OCO3)c1	4.1	10.1	7.3	-3.2	5.0	x	x
Cc1ccc(-c2[nH]n3c(=O)c4c(nc3c2C)CCCC4)cc1	2.9	3.3	16.9	-1.6	10.2	x	x
Cc1ccc(NC(=O)C(C)SCc2nc3sc4c(c3c(=O)[nH]2)CCCC4)nc1 (stereo unspecified)	6.0	20.2	1.3	-12.5	9.8	x	x
S=c1[nH]nc(-c2n[nH]c3c2CCC3)n1N=C/C=C/c1ccco1	x	x	8.7	x	x	x	x
OC[C@@H]1CCCN1Cc1cn(-c2ccccc2)nc1-c1ccc2c(c1)OCO2	23.4	9.1	7.6	-4.4	28.8*	54.4*	35.0*
C[C@]12c3[nH]c4cc(-c5ccco5)ccc4c3CCN1C(=O)[C@@H](CC(=O)NCC13CC4CC(CC(C4)C1)C3)C[C@@H]2C(=O)N1CCOCC1	9.4	x	-8.4	x	14.9	x	x
COc1ccccc1/C=N/NC(=O)c1ccc2c(c1)OCO2	28.2	30.0	x	4.1	-4.9	x	x
O=C(NN=Cc1ccc(Cl)cc1Cl)c1ccncc1	x	x	6.6	x	x	x	x
CCCCn1nnnc1NCc1ccc(N2CCCC2)cc1	10.2	11.9	x	-0.8	-1.4	x	x
CCCN1CCN(C(=O)Cn2nc(C)n3c(cc4c(OC)cccc43)c2=O)CC1	-2.6	x	x	x	86.5*	168.9*	112.9*
COc1cc(NS(=O)(=O)c2ccc(NC=CC(=O)c3ccc(OC)c(OC)c3)cc2)nc(OC)n1	x	x	1.8	x	x	x	x
COc1ccc2[nH]c(-c3cccc(F)c3)cc(=O)c2c1	2.6	-3.6	-3.0	-1.2	41.4*	2.0	-4.2
N#Cc1c(-c2ccccc2)cc(-c2ccccc2)[nH]c1=O	12.1	6.0	10.0	-4.1	12.2	x	x
COCCn1c(/C=C/c2ccccc2)nc2ccccc21	29.6	21.6	19.5	-6.6	53.1*	6.7	-2.6
O=C(NCC(O)CO)c1ccc2[nH]c3ccccc3c2c1 (stereo unspecified)	-2.5	17.8	6.1	-5.1	63.4*	135.0*	107.5*
COc1ccc(OC)c(C=NNc2nc(C)cc(=O)[nH]2)c1	x	x	4.3	x	x	x	x
CCc1cc(=O)oc2c(C)c(OCC(=O)NCCCn3ccnc3)ccc12	11.8	20.6	14.2	0.9	12.9	x	x
Cc1cc(OCC(=O)NCCc2ccc(S(N)(=O)=O)cc2)c2c(C)cc(=O)oc2c1	-5.9	24.1	6.7	4.0	67.4*	119.7*	97.2*
O=C(OCC(=O)N1CCC(Cc2ccccc2)CC1)c1ccccc1NCCO	7.1	x	6.5	2.9	80.3*	46.6*	28.9*
SMILES	GDH-TPI counter-1	DUSP3 inh	Mtb hypoxia inh	Mtb betalactam	Mtb FBA inh	Mtb FBA inh conf	GDH-TPI counter-2	others
CCCOP(=O)(OCCC)c1nc(-c2ccccc2)oc1NCc1ccccc1	12.4	8.2	-0.7	-2.5	57.0*	0.6	-1.1
CNc1ccccc1C(=O)OCC(=O)Nc1ccc2c(c1)OCO2	1.8	x	0.5	3.3	53.4*	101.3*	68.7*
O=C(O)c1ccccc1NS(=O)(=O)c1ccc(NN=Cc2cccc(O)c2O)c([N+](=O)[O-])c1	x	x	13.1	x	x	x	x
COCCCNC(=O)c1ccc2nc3ccccc3c(=O)n2c1	12.8	6.5	3.7	-15.7	65.9*	121.4*	106.0*
CC(=NNC(=O)c1nnn(-c2nonc2N)c1CN1CCc2ccccc21)c1ccccc1O	x	x	-19.2	x	x	x	x
O=C(NCc1ccco1)c1ccc(S(=O)(=O)N2CCOCC2)cc1	0.6	44.1	3.7	1.5	2.5	x	x
CCCCC(=O)Nc1cccc(-c2nc3ncccc3o2)c1	0.5	-6.5	1.1	8.9	42.9*	-1.4	-5.1
CCCCCCSc1cccc(-c2nc3cc(C)ccn3c2NCc2ccccc2)c1	18.7	x	0.9	-1.6	27.8*	121.6*	104.4*
C#CCOCCOCCOCCNc1nc(N2CCN(C(=O)Cn3cc(CCO)nn3)CC2)nc(N2CCN(C(=O)C(C(C)O)n3cc(CCCCN)nn3)CC2)n1 (stereo unspecified)	x	x	12.3	x	x	x	x
CCCCc1cc(=O)oc2cc(C)cc(OC(C)C(=O)NCc3ccncc3)c12 (stereo unspecified)	1.3	16.6	4.3	-5.5	41.8*	108.9*	76.5*
Cc1ccc(CNC(=O)C2C3C=CC4(CN(Cc5cccnc5)C(=O)C24)O3)cc1 (stereo unspecified)	2.0	10.7	x	-7.9	67.9*	8.7	-2.5
Cc1cc(-c2ccccc2)n2ncc(C#N)c2n1	24.5	8.2	11.4	-5.0	55.1*	-1.6	-6.5
Cn1cncc1C#Cc1ccc2cc(CCO)oc(=O)c2c1	16.7	x	0.9	-0.1	34.4*	+	+
CC(=O)NN=C(c1ccccc1)C(O)c1ccccc1 (stereo unspecified)	x	x	16.4	x	x	x	x
CCN1C(=O)NC(c2ccco2)C(C(=O)OC)=C1C (stereo unspecified)	x	x	10.0	x	x	x	x
Cc1oc2c(c(C)cc3oc(=O)c(CC(=O)NCCCO)c(C)c32)c1C	7.6	x	17.6	-1.4	19.6	x	x
O=c1oc2c3c4c(cc2s1)CCCN4CCC3	10.3	39.7	3.2	0.3	-0.7	x	x
CCN1C(=O)C2C(c3ccc(-c4cccc(Cl)c4)c(OC)c3)N3CCCC[C@@]3(C(=O)OC)C2C1=O (stereo partly specified)	x	x	-6.7	x	x	x	x
Cc1nc2nc(CCNS(=O)(=O)c3ccc(Cl)cc3)cn2nc1C	4.3	-17.2	x	-4.1	72.2*	61.5*	63.0*
CN(C)S(=O)(=O)c1cccc(NC(=S)NN=Cc2ccco2)c1	x	x	4.8	x	x	x	x
O=C(NN1CCOCC1)c1cc(-c2cccs2)nc2ccccc12	20.4	5.0	1.3	5.0	51.3*	35.6*	21.4*
Cc1c(Cc2ccccc2)c(=O)oc2cc(OCc3ccc(C(=O)O)cc3)ccc12	9.9	28.8	11.7	-3.3	16.6	x	x
Cc1cc(C=Nn2cnnc2)c(C)n1-c1ccc(Cl)cc1	x	x	9.9	x	x	x	x
